Screening data from PubChem BioAssay.
SENP8 block-1 = blocks the human protease SENP8 | Q96LD8 | purified SENP8, Z-RLRGG-aminoluciferin cleavage, luminescence | inhibition, % at 10 µM | actives 1.2% (n = 330,000); in the data active = inhibition above about 50%
SENP8 block-2 = blocks human SENP8 cleavage of Nedd8 substrate; Q96LD8; recombinant SENP8, Nedd8 substrate fluorescence; inhibition, % at 20 µM; actives 0.64% (n = 360,000); AID 602440; in the data active = inhibition mostly above about 40%, no sharp cut-off; inactive = mostly below about 27%
EBI2 block = blocks human EBI2 receptor beta-arrestin signaling. P32249. inhibition, % at 5 µM. actives 0.81% (n = 360,000). EBI2 beta-arrestin recruitment, luminescence, 7a,25-OHC stimulated. AID 651636; in the data active = inhibition above about 38%;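 note: enzyme fragment complementation signal reports receptor beta-arrestin coupling in cells; 0% = agonist plus DMSO wells and 100% = wells without agonist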
SENP6 block = inhibitors of human SENP6 protease. Recombinant SENP6 catalytic domain, aminoluciferin luminescence. inhibition, % at 10 µM. AID 2599. actives 1.8% (n = 330,000);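 active = inhibition above about 50% at the single tested dose, limit read from the data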;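 note: plate controls were DMSO wells with enzyme for no effect and DMSO wells lacking enzyme for full effect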
SENP7 inh = SENP7 protease inhibition; Q9BQF6; inhibition, % at 5 µM; AID 434973; recombinant SENP7, Z-RLRGG-aminoluciferin luminescence, 40 min; actives 1.5% (n = 330,000);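 active = inhibition above about 50% at the single test dose, limit read from the data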;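 note: plate controls were DMSO with enzyme for no effect and no enzyme buffer wells for full effect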
AHR activator = activates the human aryl hydrocarbon receptor; P35869; AHR-responsive luciferase reporter cells, luminescence; activation, % at 5 µM; actives 2.5% (n = 320,000); AID 2796; in the data active = activation above about 47%;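 note: 0% = vehicle wells and 100% = reference agonist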
Target sequence (P35869 whole entry, looked up): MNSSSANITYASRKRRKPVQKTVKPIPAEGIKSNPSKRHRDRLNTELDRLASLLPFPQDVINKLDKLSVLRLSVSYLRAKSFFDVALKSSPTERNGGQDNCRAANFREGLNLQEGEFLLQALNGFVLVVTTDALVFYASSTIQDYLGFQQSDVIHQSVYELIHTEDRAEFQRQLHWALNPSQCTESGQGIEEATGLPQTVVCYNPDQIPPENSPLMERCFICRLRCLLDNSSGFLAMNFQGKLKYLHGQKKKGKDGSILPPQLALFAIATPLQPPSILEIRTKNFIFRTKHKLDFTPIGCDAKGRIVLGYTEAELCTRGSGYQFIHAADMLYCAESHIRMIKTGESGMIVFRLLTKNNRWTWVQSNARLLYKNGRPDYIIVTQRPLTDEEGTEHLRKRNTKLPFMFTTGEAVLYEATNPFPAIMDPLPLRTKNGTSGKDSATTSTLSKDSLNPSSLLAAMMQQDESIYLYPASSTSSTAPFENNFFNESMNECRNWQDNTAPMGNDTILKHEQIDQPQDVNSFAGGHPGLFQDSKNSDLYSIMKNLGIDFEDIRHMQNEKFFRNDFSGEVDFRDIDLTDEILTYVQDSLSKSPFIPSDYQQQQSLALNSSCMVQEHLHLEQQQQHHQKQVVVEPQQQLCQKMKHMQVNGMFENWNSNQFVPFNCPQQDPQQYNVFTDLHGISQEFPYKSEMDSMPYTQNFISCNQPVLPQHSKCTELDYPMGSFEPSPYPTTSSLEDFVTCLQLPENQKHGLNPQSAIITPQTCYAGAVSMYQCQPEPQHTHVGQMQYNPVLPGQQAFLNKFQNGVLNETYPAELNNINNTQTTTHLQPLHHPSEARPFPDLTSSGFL
* hit, by the source's call; / = no result shown. Only some compounds are listed: those with a hit (about 5% of all), similar ones and a draw of the others.

SMILES | SENP8 block-1 | SENP8 block-2 | EBI2 block | SENP6 block | SENP7 inh | AHR activator
COc1ccc(NC(=S)/N=C(\N)Nc2nc(C)c3ccc(C)cc3n2)cc1 | 2.1 | 1.6 | 30.9 | 9.6 | 13.0 | 55.4*
CCn1c2ccccc2c2cc(NC(=O)c3ccc(=O)oc3)ccc21 | 8.3 | -325.5 | -0.5 | 7.9 | -3.9 | 57.6*
COc1ccc(-c2csc(Nc3cccnc3)n2)cc1 | -23.8 | 17.8 | 17.8 | 6.8 | -2.9 | 54.2*
[O-][n+]1c2ccccc2cc2ccccc21 | -3.0 | -474.3 | -23.9 | -3.4 | -1.4 | 6.1
O[C@H]1C[C@H](c2ccccc2)N(Cc2cccs2)C[C@@H]1n1cc(-c2ccc(F)cc2)nn1 | / | -1.9 | -0.1 | / | / | /
COc1cccc(-c2cc(C(F)(F)F)c3c(N)c(C#N)sc3n2)c1 | -0.3 | / | / | 2.0 | 85.9* | 55.4*
O=C(c1ccco1)N1CCN(C(=O)c2ccccc2NS(=O)(=O)c2ccc(F)cc2)CC1 | -5.7 | 10.3 | -1.4 | -32.2 | -1.0 | 2.9
CC1(C(=O)Nc2cccc3ncccc23)CCN1C(=O)CCc1ccccc1 (stereo unspecified) | / | -284.8 | 9.7 | / | / | /
CNC(=S)N/N=C/c1c2ccccc2c(Cl)c2ccccc12 | -6.4 | -105.8 | 1.7 | 5.3 | 8.9 | 48.0*
CN(Cc1ccccc1)C(=O)c1ccc2nc([C@@H]3O[C@H](CO)[C@H](O)[C@H](O)[C@H]3O)[nH]c2c1 | / | 6.1 | -5.5 | / | / | /
COc1cc2c(cc1NC(=O)Nc1ccccc1)oc1ccccc12 | 0.5 | -136.6 | 13.0 | -21.0 | 3.8 | 47.9*
CCOC1=C2[C@@H](CN(S(=O)(=O)c3ccc(C)cc3)[C@H]2c2ccc(CC)cc2)[C@H]2C(=O)N(C)C(=O)[C@H]2C1 | / | 6.9 | 1.4 | / | / | /
CCn1c(=O)c(C(=O)NC(C)C)c(O)c2ccccc21 | -9.6 | -7.6 | 9.8 | -1.6 | -10.3 | 76.1*
C[C@H](CO)N1C[C@H](C)[C@H](CN(C)C(=O)Nc2ccc(F)cc2)OCc2cnnn2CCCC1=O | / | -4.5 | 0.6 | / | / | /
COc1ccc(NC2CC(=O)N(c3cc([N+](=O)[O-])ccc3C)C2=O)cc1 (stereo unspecified) | -10.4 | 23.3 | -2.9 | 1.0 | -11.8 | 1.4
CC(C)c1ccc(-n2cnn(-c3ncccc3[N+](=O)[O-])c2=O)cc1 | 9.3 | 1.2 | -1.4 | 30.4 | 17.8 | 50.7*
Cc1cc(C)n(CC(O)COc2ccccc2Br)n1 (stereo unspecified) | -13.2 | 2.4 | 1.1 | -12.9 | -11.3 | 30.9
CC(=O)c1cccc(NC(=O)C(C)OC(=O)c2ccc(Br)o2)c1 (stereo unspecified) | 3.3 | -1.7 | -1.9 | 2.1 | -4.8 | 0.4
O=Cc1c(-c2ccc(F)cc2)nc2ccccn12 | -15.5 | 12.3 | -5.3 | -11.4 | -16.2 | 70.5*
COc1ccc(/C=N/N(C(C)=O)c2nc(-c3ccc(C)cc3)cs2)cc1 | 7.7 | 8.3 | -3.5 | -6.4 | 5.1 | 12.9
CN(CC(=O)Nc1ccc(F)cc1)C(=O)C1CCN(C(=O)Nc2ccccc2)CC1 | 0.4 | 8.4 | 2.6 | 5.3 | 6.4 | -0.3
CCOc1cccc(N(C(=O)CNC(=O)c2ccco2)C(C(=O)NCC2CCCO2)c2ccccc2)c1 (stereo unspecified) | -8.1 | 2.5 | -1.3 | -18.9 | -1.2 | -0.5
COc1cccc(/C=N/NC(=O)c2ccc(COc3ccc(Cl)cc3Cl)o2)c1 | 5.0 | 8.1 | 10.0 | -6.2 | -2.8 | 53.1*
Cc1ccc2nc(SCc3nnc(-c4cccs4)o3)[nH]c2c1 | 6.2 | -2.5 | 0.1 | -7.9 | -3.4 | 60.4*
Cc1ccc(NC(=O)c2cccc(-n3cnnn3)c2)cc1Cl | -12.8 | 5.8 | -0.1 | -6.3 | -8.0 | 56.2*
SMILES | SENP8 block-1 | SENP8 block-2 | EBI2 block | SENP6 block | SENP7 inh | AHR activator
COc1ccc(NC(=O)c2cc3cc(C)ccc3n2C)c(OC)c1 | -2.1 | 0.9 | 16.2 | 1.1 | -6.3 | 58.7*
COc1ccc(NC(=O)c2cc(-c3ccccc3Cl)on2)cc1 | -19.3 | 16.5 | 5.4 | -8.9 | -20.1 | 55.7*
CCCCCNc1ncnc2c(C)[nH]nc12 | / | -8.0 | 1.0 | / | / | /
CCSc1nc2ccccc2n1C(=O)/C=C/c1ccc(OC)c(OC)c1 | -3.4 | -30.0 | 33.3 | 18.6 | 10.0 | -1.5
COc1ccc(CCNC(=O)C(=O)N2CCCC2)cc1OC | -3.5 | 6.7 | 0.0 | 2.0 | 6.6 | 3.4
COc1ccc2sc(-c3ccc(SC)cc3)c(C#CC(C)(C)O)c2c1 | -11.1 | -490.6 | -14.9 | -7.7 | -2.8 | 41.0
O=C(c1sccc1-c1ccccc1)N1CCN(S(=O)(=O)c2ccccc2F)CC1 | 1.5 | 12.1 | -3.7 | 1.5 | -1.1 | -1.1
O=C(c1cc(-c2ccc(Cl)cc2Cl)on1)N1CCN(C(=O)c2ccco2)CC1 | -4.4 | 35.6 | -0.5 | -14.5 | -0.4 | 2.0
O=[N+]([O-])c1ccccc1/C=C/C=N/n1c(-c2ccc(Cl)cc2)n[nH]c1=S | -1.5 | 30.7 | -6.2 | -5.2 | -2.7 | 60.5*
CCCn1c(=O)c2c(nc3n2CCCN3Cc2ccccc2)n(C)c1=O | -2.6 | 12.0 | 0.6 | -0.5 | 0.2 | 2.9
COc1ccc(OC)c(S(=O)(=O)NCCCn2ccnc2)c1 | -7.9 | 13.2 | -8.8 | -0.2 | -2.9 | 10.7
O=C(Nc1ccccc1F)C1CCN(C(=O)NCc2ccccc2)CC1 | -3.1 | -3.4 | 4.6 | -15.3 | -9.2 | -0.1
Nc1nc(NCC2CCCO2)nc(Nc2ccc(F)cc2)c1[N+](=O)[O-] (stereo unspecified) | -6.4 | 15.7 | 16.2 | -5.8 | 0.5 | 75.7*
O=C(Nc1ccon1)c1ccc2c(c1)OCO2 | -8.9 | 18.7 | -22.0 | 0.9 | 0.3 | 15.7
Cc1cc(O)ccc1N/C=C/c1onc(C)c1[N+](=O)[O-] | 46.7 | 26.5 | -3.7 | 87.4* | 96.6* | 31.9
COc1ccccc1OCC#CCn1ccnc1 | 6.2 | -0.4 | -1.6 | 0.7 | 0.7 | 59.7*
CCNc1nc(NC(C)CC)nc(Oc2ccc(OCC)nn2)n1 (stereo unspecified) | -0.2 | -2.9 | 1.3 | -9.0 | 9.8 | 11.7
CCOC(=O)c1nc2ccc(C)cc2c2c1C1CC(c3c(Cl)cccc31)N2C(=O)OCc1ccccc1 (stereo unspecified) | / | -61.9 | 29.4 | / | / | /
Nc1nnc(SCC(=O)c2ccc3ccccc3c2)s1 | -14.5 | / | / | 17.5 | -0.2 | 48.1*
COc1ccc(C)c2sc(NC(=O)CCS(=O)(=O)c3ccccc3)nc12 | 0.9 | -16.4 | -7.4 | -2.6 | -1.7 | 52.3*
Nc1ccc(OCc2ccco2)cc1 | 1.9 | 19.3 | -3.3 | 1.8 | 54.4* | 3.1
Cc1ccc(NC(=O)c2ccc3nc[nH]c3c2)cc1C | -6.4 | 14.5 | -17.4 | 6.0 | 8.7 | 64.1*
Cc1ccc(S(=O)(=O)c2c(N)n(/N=C/c3ccco3)c3nc4ccccc4nc23)cc1C | 6.0 | -392.4 | 46.1* | 16.6 | 4.8 | -2.9
CC[n+]1c(/C=C/c2ccc(N(C)C)cc2)ccc2ccccc21 | / | 47.0* | 8.1 | / | / | -1.9
O=C(Nc1ccc2nc(C(F)(F)F)[nH]c2c1)[C@@H]1O[C@H](CO)[C@@H](O)[C@H]1O | / | 9.8 | -7.8 | / | / | /
